Key:
Test in all cases: PBM; 200 nM protein, PBS
Conditions in all cases: dsDNA, one strand shown
HESX1 [1] = biological target: HESX1 (Homo sapiens, UniProt Q9UBX0 95-180, R165K)
SHOX [2] = biological target: SHOX (Homo sapiens, UniProt O15266 103-189)
ALX4 = ALX4 (Homo sapiens, UniProt Q9H161 200-286, Q225E)
HESX1 [3] = biological target: HESX1 (Homo sapiens, UniProt Q9UBX0 95-180)
ALX1 [4] = biological target: ALX1 (Homo sapiens, UniProt Q15699 118-204, L144V)
ALX3 [5] = biological target: ALX3 (Homo sapiens, UniProt O95076 139-225, N203Q)
Sequence of ALX3 (Homo sapiens, UniProt O95076 139-225, N203Q) (O95076 139-225 N203Q): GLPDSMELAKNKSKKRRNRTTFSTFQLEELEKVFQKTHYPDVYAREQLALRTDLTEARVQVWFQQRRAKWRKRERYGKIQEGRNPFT

SHOX [6] = biological target: SHOX (Homo sapiens, UniProt O15266 103-189, R173C)
Sequence of SHOX (Homo sapiens, UniProt O15266 103-189, R173C) (O15266 103-189 R173C): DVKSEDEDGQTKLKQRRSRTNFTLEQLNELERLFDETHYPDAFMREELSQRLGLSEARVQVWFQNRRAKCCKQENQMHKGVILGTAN

ALX1 [7] = biological target: ALX1 (Homo sapiens, UniProt Q15699 118-204, L144R)
Sequence of ALX1 (Homo sapiens, UniProt Q15699 118-204, L144R) (Q15699 118-204 L144R): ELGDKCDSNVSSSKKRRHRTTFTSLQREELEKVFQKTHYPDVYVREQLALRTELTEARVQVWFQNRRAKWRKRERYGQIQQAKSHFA

ALX3 [8] = biological target: ALX3 (Homo sapiens, UniProt O95076 139-225)
Sequence of ALX3 (Homo sapiens, UniProt O95076 139-225) (O95076 139-225): as the sequence (O95076 139-225 N203Q) above, with Q65N counted along it

PROP1 [9] = biological target: PROP1 (Homo sapiens, UniProt O75360 56-141)
Sequence of PROP1 (Homo sapiens, UniProt O75360 56-141) (O75360 56-141): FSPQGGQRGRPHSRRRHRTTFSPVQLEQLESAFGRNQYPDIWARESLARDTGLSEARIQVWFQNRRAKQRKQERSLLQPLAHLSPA

HESX1 [10] = biological target: HESX1 (Homo sapiens, UniProt Q9UBX0 95-180, R109Q)
Sequence of HESX1 (Homo sapiens, UniProt Q9UBX0 95-180, R109Q) (Q9UBX0 95-180 R109Q): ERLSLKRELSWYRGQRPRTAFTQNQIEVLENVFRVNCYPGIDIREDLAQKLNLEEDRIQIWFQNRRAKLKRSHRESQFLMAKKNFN

PROP1 [11] = biological target: PROP1 (Homo sapiens, UniProt O75360 56-141, R99H)
Sequence of PROP1 (Homo sapiens, UniProt O75360 56-141, R99H) (O75360 56-141 R99H): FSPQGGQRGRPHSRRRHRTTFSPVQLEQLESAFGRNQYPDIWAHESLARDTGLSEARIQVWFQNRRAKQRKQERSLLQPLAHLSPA

ALX3 [12] = biological target: ALX3 (Homo sapiens, UniProt O95076 139-225, L168Q)
Sequence of ALX3 (Homo sapiens, UniProt O95076 139-225, L168Q) (O95076 139-225 L168Q): as the sequence (O95076 139-225 N203Q) above, with L30Q, Q65N counted along it

HESX1 [13] = biological target: HESX1 (Homo sapiens, UniProt Q9UBX0 95-180, P111T)
Sequence of HESX1 (Homo sapiens, UniProt Q9UBX0 95-180, P111T) (Q9UBX0 95-180 P111T): as the sequence (Q9UBX0 95-180 R109Q) above, with Q15R, P17T counted along it

ALX3 [14] = biological target: ALX3 (Homo sapiens, UniProt O95076 139-225, L168V)
Sequence of ALX3 (Homo sapiens, UniProt O95076 139-225, L168V) (O95076 139-225 L168V): as the sequence (O95076 139-225 N203Q) above, with L30V, Q65N counted along it

PROP1 [15] = biological target: PROP1 (Homo sapiens, UniProt O75360 56-141, F88S)
Sequence of PROP1 (Homo sapiens, UniProt O75360 56-141, F88S) (O75360 56-141 F88S): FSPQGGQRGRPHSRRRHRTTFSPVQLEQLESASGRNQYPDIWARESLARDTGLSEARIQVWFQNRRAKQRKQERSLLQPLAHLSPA

HESX1 [16] = biological target: HESX1 (Homo sapiens, UniProt Q9UBX0 95-180, F115L)
Sequence of HESX1 (Homo sapiens, UniProt Q9UBX0 95-180, F115L) (Q9UBX0 95-180 F115L): as the sequence (Q9UBX0 95-180 R109Q) above, with Q15R, F21L counted along it

ALX1 [17] = biological target: ALX1 (Homo sapiens, UniProt Q15699 118-204)
Sequence of ALX1 (Homo sapiens, UniProt Q15699 118-204) (Q15699 118-204): as the sequence (Q15699 118-204 L144R) above, with R27L counted along it

ALX3 [18] = biological target: ALX3 (Homo sapiens, UniProt O95076 139-225, N203S)
Sequence of ALX3 (Homo sapiens, UniProt O95076 139-225, N203S) (O95076 139-225 N203S): as the sequence (O95076 139-225 N203Q) above, with Q65S counted along it

MSX2 = MSX2 (Homo sapiens, UniProt P35548 130-214, R199I)
Sequence of MSX2 (P35548 130-214 R199I): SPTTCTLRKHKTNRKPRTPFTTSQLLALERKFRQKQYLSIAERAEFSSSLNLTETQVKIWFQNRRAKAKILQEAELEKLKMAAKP

Sequence of HESX1 (Homo sapiens, UniProt Q9UBX0 95-180) (Q9UBX0 95-180): as the sequence (Q9UBX0 95-180 R109Q) above, with Q15R counted along it
Sequence of ALX1 (Homo sapiens, UniProt Q15699 118-204, L144V) (Q15699 118-204 L144V): as the sequence (Q15699 118-204 L144R) above, with R27V counted along it
Sequence of HESX1 (Homo sapiens, UniProt Q9UBX0 95-180, R165K) (Q9UBX0 95-180 R165K): as the sequence (Q9UBX0 95-180 R109Q) above, with Q15R, R71K counted along it
Sequence of ALX4 (Q9H161 200-286 Q225E): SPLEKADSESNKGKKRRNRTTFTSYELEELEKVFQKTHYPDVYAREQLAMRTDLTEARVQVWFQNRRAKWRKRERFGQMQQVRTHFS
Sequence of SHOX (Homo sapiens, UniProt O15266 103-189) (O15266 103-189): as the sequence (O15266 103-189 R173C) above, with C71R counted along it

Row | Sequence | binding signal (HESX1 [1]) | binding signal (SHOX [2]) | binding signal (ALX4) | binding signal (HESX1 [3]) | binding signal (ALX1 [4]) | binding signal (ALX3 [5]) | binding signal (SHOX [6]) | binding signal (ALX1 [7]) | binding signal (ALX3 [8]) | binding signal (PROP1 [9]) | binding signal (HESX1 [10]) | binding signal (PROP1 [11]) | binding signal (ALX3 [12]) | binding signal (HESX1 [13]) | binding signal (ALX3 [14]) | binding signal (PROP1 [15]) | binding signal (HESX1 [16]) | binding signal (ALX1 [17]) | binding signal (ALX3 [18]) | binding signal (MSX2)
1 | AATTAAGA | 11.6 upbm affinity estimate (log intensity, higher = more binding, comparable within an allelic series) | 11.7 upbm affinity estimate (log intensity, higher = more binding, comparable within an allelic series) | 12.8 upbm affinity estimate (log intensity, higher = more binding, comparable within an allelic series) | 11.6 upbm affinity estimate (log intensity, higher = more binding, comparable within an allelic series) | 11.7 upbm affinity estimate (log intensity, higher = more binding, comparable within an allelic series) | 8.44 upbm affinity estimate (log intensity, higher = more binding, comparable within an allelic series) | 9.59 upbm affinity estimate (log intensity, higher = more binding, comparable within an allelic series) | 11.3 upbm affinity estimate (log intensity, higher = more binding, comparable within an allelic series) | 12.4 upbm affinity estimate (log intensity, higher = more binding, comparable within an allelic series) | 11.2 upbm affinity estimate (log intensity, higher = more binding, comparable within an allelic series) | 9.03 upbm affinity estimate (log intensity, higher = more binding, comparable within an allelic series) | 10.9 upbm affinity estimate (log intensity, higher = more binding, comparable within an allelic series) | 10.4 upbm affinity estimate (log intensity, higher = more binding, comparable within an allelic series) | 10.5 upbm affinity estimate (log intensity, higher = more binding, comparable within an allelic series) | 9.95 upbm affinity estimate (log intensity, higher = more binding, comparable within an allelic series) | 7.71 upbm affinity estimate (log intensity, higher = more binding, comparable within an allelic series) | 7.79 upbm affinity estimate (log intensity, higher = more binding, comparable within an allelic series) | 12.1 upbm affinity estimate (log intensity, higher = more binding, comparable within an allelic series) | 8.55 upbm affinity estimate (log intensity, higher = more binding, comparable within an allelic series) | –
2 | CCTTCGAG | 6.45 upbm affinity estimate (log intensity, higher = more binding, comparable within an allelic series) | 7.09 upbm affinity estimate (log intensity, higher = more binding, comparable within an allelic series) | – | 6.39 upbm affinity estimate (log intensity, higher = more binding, comparable within an allelic series) | – | – | 7.23 upbm affinity estimate (log intensity, higher = more binding, comparable within an allelic series) | – | – | – | 6.55 upbm affinity estimate (log intensity, higher = more binding, comparable within an allelic series) | – | – | 6.56 upbm affinity estimate (log intensity, higher = more binding, comparable within an allelic series) | – | – | 6.63 upbm affinity estimate (log intensity, higher = more binding, comparable within an allelic series) | – | – | –
3 | CAATTACG | 12 upbm affinity estimate (log intensity, higher = more binding, comparable within an allelic series) | 11.8 upbm affinity estimate (log intensity, higher = more binding, comparable within an allelic series) | – | 12.1 upbm affinity estimate (log intensity, higher = more binding, comparable within an allelic series) | 11.2 upbm affinity estimate (log intensity, higher = more binding, comparable within an allelic series) | – | 9.27 upbm affinity estimate (log intensity, higher = more binding, comparable within an allelic series) | 10.9 upbm affinity estimate (log intensity, higher = more binding, comparable within an allelic series) | – | – | 8.68 upbm affinity estimate (log intensity, higher = more binding, comparable within an allelic series) | 11 upbm affinity estimate (log intensity, higher = more binding, comparable within an allelic series) | – | 10.6 upbm affinity estimate (log intensity, higher = more binding, comparable within an allelic series) | – | – | 7.47 upbm affinity estimate (log intensity, higher = more binding, comparable within an allelic series) | 12.1 upbm affinity estimate (log intensity, higher = more binding, comparable within an allelic series) | – | 12.5 upbm affinity estimate (log intensity, higher = more binding, comparable within an allelic series)
4 | AATTAGTA | 11.7 upbm affinity estimate (log intensity, higher = more binding, comparable within an allelic series) | 11.6 upbm affinity estimate (log intensity, higher = more binding, comparable within an allelic series) | 12.9 upbm affinity estimate (log intensity, higher = more binding, comparable within an allelic series) | 11.7 upbm affinity estimate (log intensity, higher = more binding, comparable within an allelic series) | 11.7 upbm affinity estimate (log intensity, higher = more binding, comparable within an allelic series) | 8.49 upbm affinity estimate (log intensity, higher = more binding, comparable within an allelic series) | 9.25 upbm affinity estimate (log intensity, higher = more binding, comparable within an allelic series) | 11.2 upbm affinity estimate (log intensity, higher = more binding, comparable within an allelic series) | 12.3 upbm affinity estimate (log intensity, higher = more binding, comparable within an allelic series) | 11 upbm affinity estimate (log intensity, higher = more binding, comparable within an allelic series) | 9.01 upbm affinity estimate (log intensity, higher = more binding, comparable within an allelic series) | 11 upbm affinity estimate (log intensity, higher = more binding, comparable within an allelic series) | 10.4 upbm affinity estimate (log intensity, higher = more binding, comparable within an allelic series) | 10.5 upbm affinity estimate (log intensity, higher = more binding, comparable within an allelic series) | 9.94 upbm affinity estimate (log intensity, higher = more binding, comparable within an allelic series) | 7.8 upbm affinity estimate (log intensity, higher = more binding, comparable within an allelic series) | 7.68 upbm affinity estimate (log intensity, higher = more binding, comparable within an allelic series) | 12.3 upbm affinity estimate (log intensity, higher = more binding, comparable within an allelic series) | 8.57 upbm affinity estimate (log intensity, higher = more binding, comparable within an allelic series) | 12.3 upbm affinity estimate (log intensity, higher = more binding, comparable within an allelic series)
5 | AATTAGCG | 11.8 upbm affinity estimate (log intensity, higher = more binding, comparable within an allelic series) | 12 upbm affinity estimate (log intensity, higher = more binding, comparable within an allelic series) | 13.1 upbm affinity estimate (log intensity, higher = more binding, comparable within an allelic series) | 11.9 upbm affinity estimate (log intensity, higher = more binding, comparable within an allelic series) | 11.7 upbm affinity estimate (log intensity, higher = more binding, comparable within an allelic series) | 8.21 upbm affinity estimate (log intensity, higher = more binding, comparable within an allelic series) | 9.63 upbm affinity estimate (log intensity, higher = more binding, comparable within an allelic series) | 11.3 upbm affinity estimate (log intensity, higher = more binding, comparable within an allelic series) | 12.4 upbm affinity estimate (log intensity, higher = more binding, comparable within an allelic series) | 11.2 upbm affinity estimate (log intensity, higher = more binding, comparable within an allelic series) | 8.95 upbm affinity estimate (log intensity, higher = more binding, comparable within an allelic series) | 11.2 upbm affinity estimate (log intensity, higher = more binding, comparable within an allelic series) | 10.4 upbm affinity estimate (log intensity, higher = more binding, comparable within an allelic series) | 10.6 upbm affinity estimate (log intensity, higher = more binding, comparable within an allelic series) | 9.93 upbm affinity estimate (log intensity, higher = more binding, comparable within an allelic series) | 7.48 upbm affinity estimate (log intensity, higher = more binding, comparable within an allelic series) | 7.68 upbm affinity estimate (log intensity, higher = more binding, comparable within an allelic series) | 12.6 upbm affinity estimate (log intensity, higher = more binding, comparable within an allelic series) | 8.38 upbm affinity estimate (log intensity, higher = more binding, comparable within an allelic series) | 12.4 upbm affinity estimate (log intensity, higher = more binding, comparable within an allelic series)
